We go through one sequence from publication PMC7862700, “An all-to-all approach to the identification of sequence-specific readers for epigenetic DNA modifications on cytosine”.

Assay in all cases: DAPPL (digital affinity profiling via proximity ligation, sequencing); 10 mM Tris-HCl pH 7.5, 50 mM NaCl, 1 mM DTT, 4% glycerol, room temperature, 30 min; GST-TFs on glutathione beads, 16-mer random dsDNA library, 0.1% formaldehyde crosslink after washing; high values mean tight binding
For one test, the target named is T1, FEV (Homo sapiens, UniProt Q99581 1-238).
T1 sequence: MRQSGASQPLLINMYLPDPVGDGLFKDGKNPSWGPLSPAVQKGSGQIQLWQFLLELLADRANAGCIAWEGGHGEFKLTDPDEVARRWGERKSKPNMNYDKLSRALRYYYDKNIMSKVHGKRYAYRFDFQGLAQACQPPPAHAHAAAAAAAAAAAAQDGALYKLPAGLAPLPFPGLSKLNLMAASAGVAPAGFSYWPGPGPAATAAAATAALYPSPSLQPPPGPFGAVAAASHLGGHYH
To be noted: protein: recombinant; tags: N-terminal GST; dsDNA, one strand shown. A digest of the protocol:
(§1)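 Human transcription factors carrying a GST fusion were produced in yeast, bound to glutathione beads, tagged with DNA barcodes and pooled together with a tag-only sample. Each pool was held with 200 nmole of a random double-stranded 16-mer DNA library in Tris/NaCl/DTT/glycerol buffer for 30 min at room temperature, then washed, crosslinked in 0.1% formaldehyde, proximity-ligated with BsaI/T4 ligase (1 h, 37 °C), PCR-amplified and sequenced on an Illumina NextSeq500. Binding signal is the read frequency of each hexamer for a given factor divided by its frequency in the tag-only sample.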

In the next test the target is ETV5 (Homo sapiens, UniProt P41161 1-510). Conditions: protein: recombinant; tags: N-terminal GST; dsDNA, one strand shown. A digest of the protocol:
as §1

Another test deals with HSF1 (Homo sapiens, UniProt Q00613 1-529). Conditions: protein: recombinant; tags: N-terminal GST; chain copies: 3; dsDNA, one strand shown. Summed up:
as §1

Another test addresses T2, SPIC (Homo sapiens, UniProt Q8N5J4 1-248).
T2 sequence: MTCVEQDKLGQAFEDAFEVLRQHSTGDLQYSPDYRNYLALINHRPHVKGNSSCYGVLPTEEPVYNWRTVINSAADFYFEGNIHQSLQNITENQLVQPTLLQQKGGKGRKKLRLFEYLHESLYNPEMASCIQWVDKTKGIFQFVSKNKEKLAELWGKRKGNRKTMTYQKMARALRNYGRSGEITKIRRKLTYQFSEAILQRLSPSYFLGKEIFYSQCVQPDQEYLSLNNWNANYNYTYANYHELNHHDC
To be noted: protein: recombinant; tags: N-terminal GST; dsDNA, one strand shown. Summed up: as §1

The target of another test is ELF4 (Homo sapiens, UniProt Q99607 1-663). To be noted: protein: recombinant; tags: N-terminal GST; dsDNA, one strand shown. A digest of the protocol: as §1
For the next test, the target named is T3, ELK4 (Homo sapiens, UniProt P28324-2 1-405).
T3 sequence: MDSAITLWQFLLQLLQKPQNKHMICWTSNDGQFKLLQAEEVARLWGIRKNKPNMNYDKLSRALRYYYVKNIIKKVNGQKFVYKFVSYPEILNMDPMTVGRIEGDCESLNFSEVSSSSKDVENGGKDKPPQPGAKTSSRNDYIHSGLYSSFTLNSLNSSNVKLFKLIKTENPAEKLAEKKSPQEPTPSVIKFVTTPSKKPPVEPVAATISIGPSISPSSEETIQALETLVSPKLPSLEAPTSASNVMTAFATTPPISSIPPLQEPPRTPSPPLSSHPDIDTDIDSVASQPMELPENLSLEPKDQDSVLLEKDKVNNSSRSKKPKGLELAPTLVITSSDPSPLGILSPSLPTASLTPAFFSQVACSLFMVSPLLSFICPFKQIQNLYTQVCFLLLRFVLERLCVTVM
To be noted: protein: recombinant; tags: N-terminal GST; dsDNA, one strand shown. A digest of the protocol:
as §1

For a further test, the target named is T4, ETV2 (Homo sapiens, UniProt O00321 1-342).
T4 sequence: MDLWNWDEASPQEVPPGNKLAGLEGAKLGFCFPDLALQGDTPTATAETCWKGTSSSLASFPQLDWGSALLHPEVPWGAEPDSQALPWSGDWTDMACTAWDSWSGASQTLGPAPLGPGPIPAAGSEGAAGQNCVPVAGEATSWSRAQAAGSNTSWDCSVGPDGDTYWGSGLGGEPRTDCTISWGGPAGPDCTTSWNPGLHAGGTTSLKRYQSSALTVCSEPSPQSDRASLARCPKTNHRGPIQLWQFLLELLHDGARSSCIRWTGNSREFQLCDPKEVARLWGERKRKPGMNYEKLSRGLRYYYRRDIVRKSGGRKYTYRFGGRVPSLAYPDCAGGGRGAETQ
To be noted: protein: recombinant; tags: N-terminal GST; dsDNA, one strand shown. A digest of the protocol: as §1

The target in another test is T5, ELF3 (Homo sapiens, UniProt P78545 1-371).
T5 sequence: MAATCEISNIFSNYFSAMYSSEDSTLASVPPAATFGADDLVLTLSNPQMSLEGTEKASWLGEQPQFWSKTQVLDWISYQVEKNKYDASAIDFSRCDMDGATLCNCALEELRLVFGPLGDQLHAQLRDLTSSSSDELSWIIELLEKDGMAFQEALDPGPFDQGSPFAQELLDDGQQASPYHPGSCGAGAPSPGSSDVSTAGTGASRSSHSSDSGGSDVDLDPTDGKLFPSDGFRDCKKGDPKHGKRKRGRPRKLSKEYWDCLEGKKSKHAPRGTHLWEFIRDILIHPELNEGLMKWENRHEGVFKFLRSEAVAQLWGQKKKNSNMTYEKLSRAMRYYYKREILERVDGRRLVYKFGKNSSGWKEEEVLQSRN
To be noted: protein: recombinant; tags: N-terminal GST; dsDNA, one strand shown. Summed up: as §1

The next test addresses CRX (Homo sapiens, UniProt O43186 1-299). To be noted: protein: recombinant; tags: N-terminal GST; dsDNA, one strand shown. A digest of the protocol: as §1
The next test addresses ETV1 (Homo sapiens, UniProt P50549 1-477). To be noted: protein: recombinant; tags: N-terminal GST; dsDNA, one strand shown. A digest of the protocol: as §1
Another test deals with T6, ERF (Homo sapiens, UniProt P50548 1-548).
T6 sequence: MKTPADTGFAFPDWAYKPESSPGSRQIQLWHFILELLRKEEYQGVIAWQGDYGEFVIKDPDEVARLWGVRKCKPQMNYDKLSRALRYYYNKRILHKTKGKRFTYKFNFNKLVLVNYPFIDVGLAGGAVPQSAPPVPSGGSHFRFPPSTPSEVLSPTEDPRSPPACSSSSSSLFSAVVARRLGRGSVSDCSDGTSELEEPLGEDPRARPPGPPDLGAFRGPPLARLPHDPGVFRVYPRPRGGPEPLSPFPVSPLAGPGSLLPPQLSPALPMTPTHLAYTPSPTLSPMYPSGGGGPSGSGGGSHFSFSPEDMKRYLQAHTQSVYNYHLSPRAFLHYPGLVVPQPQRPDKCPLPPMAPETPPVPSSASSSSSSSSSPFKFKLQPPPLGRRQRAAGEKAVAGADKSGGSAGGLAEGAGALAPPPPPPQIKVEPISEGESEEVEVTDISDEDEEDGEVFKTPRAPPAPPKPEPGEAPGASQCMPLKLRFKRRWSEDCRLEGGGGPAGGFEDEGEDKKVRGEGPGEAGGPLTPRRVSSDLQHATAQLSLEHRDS
To be noted: protein: recombinant; tags: N-terminal GST; dsDNA, one strand shown. Summed up: as §1

The target in a further test is T7, ETV3L (Homo sapiens, UniProt Q6ZN32 1-361).
T7 sequence: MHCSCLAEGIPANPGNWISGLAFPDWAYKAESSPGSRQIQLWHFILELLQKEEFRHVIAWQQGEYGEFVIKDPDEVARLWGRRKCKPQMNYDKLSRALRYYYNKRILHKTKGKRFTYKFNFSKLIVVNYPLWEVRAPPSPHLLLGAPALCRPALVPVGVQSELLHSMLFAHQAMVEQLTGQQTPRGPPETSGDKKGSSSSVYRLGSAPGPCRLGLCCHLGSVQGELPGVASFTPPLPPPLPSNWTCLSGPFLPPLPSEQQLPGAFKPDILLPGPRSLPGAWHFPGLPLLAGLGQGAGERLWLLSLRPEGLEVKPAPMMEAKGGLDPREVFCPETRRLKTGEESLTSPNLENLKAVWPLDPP
To be noted: protein: recombinant; tags: N-terminal GST; dsDNA, one strand shown. A digest of the protocol:
as §1

The next test deals with T8, ETS2 (Homo sapiens, UniProt P15036 1-469).
T8 sequence: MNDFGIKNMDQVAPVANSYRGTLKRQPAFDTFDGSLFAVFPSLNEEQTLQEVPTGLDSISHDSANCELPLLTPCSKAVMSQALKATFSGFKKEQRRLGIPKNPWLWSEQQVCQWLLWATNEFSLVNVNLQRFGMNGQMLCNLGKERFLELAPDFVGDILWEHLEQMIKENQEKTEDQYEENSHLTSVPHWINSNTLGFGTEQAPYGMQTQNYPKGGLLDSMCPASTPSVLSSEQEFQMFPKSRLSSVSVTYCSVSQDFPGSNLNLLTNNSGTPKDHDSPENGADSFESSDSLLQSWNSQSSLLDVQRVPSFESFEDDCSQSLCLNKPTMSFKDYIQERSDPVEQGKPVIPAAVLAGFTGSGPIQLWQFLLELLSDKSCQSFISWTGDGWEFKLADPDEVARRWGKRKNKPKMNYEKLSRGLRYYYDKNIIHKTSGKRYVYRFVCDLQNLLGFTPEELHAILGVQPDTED
Conditions: protein: recombinant; tags: N-terminal GST; dsDNA, one strand shown. A digest of the protocol: as §1

A further test has as its target T9, SPDEF (Homo sapiens, UniProt O95238 1-335).
T9 sequence: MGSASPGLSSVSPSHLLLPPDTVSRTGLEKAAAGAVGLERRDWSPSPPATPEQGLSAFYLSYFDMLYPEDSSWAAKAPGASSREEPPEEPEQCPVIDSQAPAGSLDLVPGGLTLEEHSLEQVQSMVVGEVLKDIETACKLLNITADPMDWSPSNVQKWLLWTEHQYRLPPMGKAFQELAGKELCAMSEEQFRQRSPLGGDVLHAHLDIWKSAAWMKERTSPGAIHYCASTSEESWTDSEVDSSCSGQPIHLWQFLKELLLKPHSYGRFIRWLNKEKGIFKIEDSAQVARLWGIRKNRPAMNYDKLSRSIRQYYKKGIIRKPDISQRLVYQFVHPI
To be noted: protein: recombinant; tags: N-terminal GST; dsDNA, one strand shown. A digest of the protocol:
as §1

The target in a further test is T10, ETV7 (Homo sapiens, UniProt Q9Y603 1-341).
T10 sequence: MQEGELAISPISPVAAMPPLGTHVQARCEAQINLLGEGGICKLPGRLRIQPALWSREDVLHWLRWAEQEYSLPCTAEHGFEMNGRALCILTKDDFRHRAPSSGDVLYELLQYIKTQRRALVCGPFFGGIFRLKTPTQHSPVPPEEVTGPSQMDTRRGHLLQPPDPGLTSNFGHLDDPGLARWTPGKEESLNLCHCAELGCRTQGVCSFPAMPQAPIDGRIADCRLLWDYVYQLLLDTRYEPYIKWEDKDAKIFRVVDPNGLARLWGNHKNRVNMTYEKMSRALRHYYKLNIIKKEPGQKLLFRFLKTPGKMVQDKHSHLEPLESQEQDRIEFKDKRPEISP
To be noted: protein: recombinant; tags: N-terminal GST; dsDNA, one strand shown. A digest of the protocol:
as §1

The target of a further test is T11, ELF5 (Homo sapiens, UniProt Q9UKW6-2 1-255).
T11 sequence: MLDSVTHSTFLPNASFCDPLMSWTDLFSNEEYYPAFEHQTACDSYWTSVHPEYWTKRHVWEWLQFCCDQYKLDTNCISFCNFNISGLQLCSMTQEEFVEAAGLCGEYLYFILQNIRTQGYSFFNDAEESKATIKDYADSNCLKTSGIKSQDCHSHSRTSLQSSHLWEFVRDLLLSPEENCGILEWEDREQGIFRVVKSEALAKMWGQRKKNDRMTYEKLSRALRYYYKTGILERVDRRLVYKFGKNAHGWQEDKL
To be noted: protein: recombinant; tags: N-terminal GST; dsDNA, one strand shown. Summed up:
as §1

The next test concerns the target T12, ETV3 (Homo sapiens, UniProt P41162-2 1-143).
T12 sequence: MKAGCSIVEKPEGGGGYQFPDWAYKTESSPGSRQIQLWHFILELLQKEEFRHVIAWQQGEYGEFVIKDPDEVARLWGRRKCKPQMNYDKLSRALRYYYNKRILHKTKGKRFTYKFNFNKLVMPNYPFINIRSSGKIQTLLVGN
To be noted: protein: recombinant; tags: N-terminal GST; dsDNA, one strand shown. A digest of the protocol:
as §1

A further test deals with ETV6 (Homo sapiens, UniProt P41212 1-452). To be noted: protein: recombinant; tags: N-terminal GST; dsDNA, one strand shown. Summed up: as §1
Chain of ETV6 (P41212 whole entry): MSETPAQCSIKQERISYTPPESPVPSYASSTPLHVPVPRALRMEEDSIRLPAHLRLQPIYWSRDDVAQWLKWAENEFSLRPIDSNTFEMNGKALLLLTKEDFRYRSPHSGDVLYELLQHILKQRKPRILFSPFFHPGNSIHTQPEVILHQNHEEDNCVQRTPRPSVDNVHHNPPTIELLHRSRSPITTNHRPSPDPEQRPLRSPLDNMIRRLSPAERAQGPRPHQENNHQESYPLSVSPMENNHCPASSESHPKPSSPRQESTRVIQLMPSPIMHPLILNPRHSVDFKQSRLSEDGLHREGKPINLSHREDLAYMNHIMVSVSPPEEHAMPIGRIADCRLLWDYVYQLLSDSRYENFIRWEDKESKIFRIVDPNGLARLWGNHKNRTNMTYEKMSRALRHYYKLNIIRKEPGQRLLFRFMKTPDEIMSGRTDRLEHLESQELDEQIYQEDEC

Chain of HSF1 (Q00613 whole entry): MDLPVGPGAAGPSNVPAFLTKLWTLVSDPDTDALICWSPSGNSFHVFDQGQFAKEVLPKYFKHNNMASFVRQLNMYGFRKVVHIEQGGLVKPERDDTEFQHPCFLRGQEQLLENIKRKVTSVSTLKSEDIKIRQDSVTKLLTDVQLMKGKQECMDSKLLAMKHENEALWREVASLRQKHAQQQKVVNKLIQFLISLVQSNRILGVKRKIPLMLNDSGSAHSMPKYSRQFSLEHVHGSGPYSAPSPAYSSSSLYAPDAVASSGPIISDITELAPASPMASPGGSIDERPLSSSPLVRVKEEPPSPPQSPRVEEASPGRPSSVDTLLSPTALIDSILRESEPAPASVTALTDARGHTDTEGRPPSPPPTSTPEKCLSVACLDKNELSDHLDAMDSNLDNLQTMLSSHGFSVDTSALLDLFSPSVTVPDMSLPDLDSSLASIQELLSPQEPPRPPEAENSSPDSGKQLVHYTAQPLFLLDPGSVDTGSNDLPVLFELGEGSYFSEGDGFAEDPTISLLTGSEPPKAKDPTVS
Chain of ELF4 (Q99607 whole entry): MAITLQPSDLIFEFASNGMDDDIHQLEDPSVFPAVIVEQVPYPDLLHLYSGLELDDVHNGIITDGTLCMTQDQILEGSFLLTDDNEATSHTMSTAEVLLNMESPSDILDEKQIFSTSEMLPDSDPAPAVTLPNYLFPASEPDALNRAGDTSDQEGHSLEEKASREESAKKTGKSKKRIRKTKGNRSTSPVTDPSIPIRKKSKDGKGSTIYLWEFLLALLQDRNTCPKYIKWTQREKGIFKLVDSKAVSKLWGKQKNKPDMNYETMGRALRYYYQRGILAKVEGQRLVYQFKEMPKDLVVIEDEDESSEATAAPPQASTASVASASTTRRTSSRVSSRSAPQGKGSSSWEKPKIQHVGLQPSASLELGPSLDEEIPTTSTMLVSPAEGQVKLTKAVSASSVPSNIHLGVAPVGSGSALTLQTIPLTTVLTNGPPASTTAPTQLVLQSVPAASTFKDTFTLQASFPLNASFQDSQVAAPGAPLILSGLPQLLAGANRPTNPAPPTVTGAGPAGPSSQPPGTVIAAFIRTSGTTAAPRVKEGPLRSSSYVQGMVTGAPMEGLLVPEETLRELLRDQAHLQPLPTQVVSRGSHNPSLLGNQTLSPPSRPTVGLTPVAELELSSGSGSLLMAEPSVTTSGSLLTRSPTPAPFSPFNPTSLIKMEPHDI
Chain of ETV5 (P41161 whole entry): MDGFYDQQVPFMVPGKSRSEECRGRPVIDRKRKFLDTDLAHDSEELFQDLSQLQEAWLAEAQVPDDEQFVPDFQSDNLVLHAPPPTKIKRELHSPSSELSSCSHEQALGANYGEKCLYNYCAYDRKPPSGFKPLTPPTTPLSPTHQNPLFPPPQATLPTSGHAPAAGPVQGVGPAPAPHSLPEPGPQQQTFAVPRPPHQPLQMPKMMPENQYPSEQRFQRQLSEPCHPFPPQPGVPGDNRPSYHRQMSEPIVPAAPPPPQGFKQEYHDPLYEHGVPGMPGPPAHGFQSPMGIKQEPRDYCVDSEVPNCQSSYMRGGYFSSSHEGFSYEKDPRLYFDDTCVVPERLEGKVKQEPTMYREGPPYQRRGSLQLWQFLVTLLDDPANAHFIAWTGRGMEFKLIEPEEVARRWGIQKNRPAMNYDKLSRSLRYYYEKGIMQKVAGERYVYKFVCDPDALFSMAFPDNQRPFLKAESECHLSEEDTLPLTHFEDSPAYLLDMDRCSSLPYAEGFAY
Chain of CRX (O43186 whole entry): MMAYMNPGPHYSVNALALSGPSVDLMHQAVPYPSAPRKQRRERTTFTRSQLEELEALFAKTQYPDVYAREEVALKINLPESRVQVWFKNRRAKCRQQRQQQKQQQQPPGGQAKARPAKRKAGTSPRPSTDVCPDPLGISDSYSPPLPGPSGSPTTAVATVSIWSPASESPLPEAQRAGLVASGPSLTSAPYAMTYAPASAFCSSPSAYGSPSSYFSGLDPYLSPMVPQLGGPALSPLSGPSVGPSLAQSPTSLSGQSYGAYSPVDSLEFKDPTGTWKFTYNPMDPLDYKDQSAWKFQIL
Chain of ETV1 (P50549 whole entry): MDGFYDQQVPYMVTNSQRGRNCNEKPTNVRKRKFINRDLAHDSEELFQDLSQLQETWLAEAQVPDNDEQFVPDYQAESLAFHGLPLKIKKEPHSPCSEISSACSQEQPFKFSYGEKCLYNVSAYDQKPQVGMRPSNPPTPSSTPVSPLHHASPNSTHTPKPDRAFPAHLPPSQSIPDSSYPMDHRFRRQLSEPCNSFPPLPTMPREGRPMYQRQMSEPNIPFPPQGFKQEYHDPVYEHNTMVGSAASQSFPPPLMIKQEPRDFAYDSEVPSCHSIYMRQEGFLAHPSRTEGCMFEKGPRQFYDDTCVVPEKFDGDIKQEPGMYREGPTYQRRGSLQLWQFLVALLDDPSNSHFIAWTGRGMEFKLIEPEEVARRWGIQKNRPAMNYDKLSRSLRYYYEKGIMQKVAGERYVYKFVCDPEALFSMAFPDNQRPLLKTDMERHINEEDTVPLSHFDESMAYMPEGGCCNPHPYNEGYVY

As to CCTATC, the binding signal is 1.16 fold enrichment (6-mer frequency, TF over GST control) in the test with FEV; 1.14 fold enrichment (6-mer frequency, TF over GST control) with ETV5; 1.06 fold enrichment (6-mer frequency, TF over GST control) in the test with HSF1; 1.1 fold enrichment (6-mer frequency, TF over GST control) with SPIC; 1.16 fold enrichment (6-mer frequency, TF over GST control) with ELF4; 1.14 fold enrichment (6-mer frequency, TF over GST control) in the test with ELK4. For the same sequence, the binding signal in the test with ETV2 was 1.08 fold enrichment (6-mer frequency, TF over GST control); with ELF3 it was 1.23 fold enrichment (6-mer frequency, TF over GST control); with CRX it was 1.15 fold enrichment (6-mer frequency, TF over GST control); with ETV1 it was 1.16 fold enrichment (6-mer frequency, TF over GST control); in the test with ERF, 1.17 fold enrichment (6-mer frequency, TF over GST control); in the test with ETV3L, 1.22 fold enrichment (6-mer frequency, TF over GST control). The binding signal with ETS2 was 1.2 fold enrichment (6-mer frequency, TF over GST control); with SPDEF it was 1.29 fold enrichment (6-mer frequency, TF over GST control); in the test with ETV7 it was 1.3 fold enrichment (6-mer frequency, TF over GST control); with ELF5, 1.12 fold enrichment (6-mer frequency, TF over GST control); in the test with ETV3, 1.2 fold enrichment (6-mer frequency, TF over GST control); in the test with ETV6, 1.12 fold enrichment (6-mer frequency, TF over GST control).
